For some assays here: Entries with a potency or affinity are not part of this list.
Assays:
Parameters in all cases: scale not given: direction of the effect not stated beside the values
[1] = biological target: Protein translocase subunit SecA (Escherichia coli (strain K12)) (UniProt P10408); assay: Assay to Identify E. coli SecA ATPase Inhibitors; type: functional; conditions: 30 µM
[2] = biological target: T1, Ubiquitin-activating enzyme e1, putative (Leishmania donovani (strain BPK282A1)) (UniProt E9BSI1); assay: Leishmania donovani Ubiquitin Activating Enzyme (LdE1); type: functional; conditions: 30 µM
T1 sequence (whole entry): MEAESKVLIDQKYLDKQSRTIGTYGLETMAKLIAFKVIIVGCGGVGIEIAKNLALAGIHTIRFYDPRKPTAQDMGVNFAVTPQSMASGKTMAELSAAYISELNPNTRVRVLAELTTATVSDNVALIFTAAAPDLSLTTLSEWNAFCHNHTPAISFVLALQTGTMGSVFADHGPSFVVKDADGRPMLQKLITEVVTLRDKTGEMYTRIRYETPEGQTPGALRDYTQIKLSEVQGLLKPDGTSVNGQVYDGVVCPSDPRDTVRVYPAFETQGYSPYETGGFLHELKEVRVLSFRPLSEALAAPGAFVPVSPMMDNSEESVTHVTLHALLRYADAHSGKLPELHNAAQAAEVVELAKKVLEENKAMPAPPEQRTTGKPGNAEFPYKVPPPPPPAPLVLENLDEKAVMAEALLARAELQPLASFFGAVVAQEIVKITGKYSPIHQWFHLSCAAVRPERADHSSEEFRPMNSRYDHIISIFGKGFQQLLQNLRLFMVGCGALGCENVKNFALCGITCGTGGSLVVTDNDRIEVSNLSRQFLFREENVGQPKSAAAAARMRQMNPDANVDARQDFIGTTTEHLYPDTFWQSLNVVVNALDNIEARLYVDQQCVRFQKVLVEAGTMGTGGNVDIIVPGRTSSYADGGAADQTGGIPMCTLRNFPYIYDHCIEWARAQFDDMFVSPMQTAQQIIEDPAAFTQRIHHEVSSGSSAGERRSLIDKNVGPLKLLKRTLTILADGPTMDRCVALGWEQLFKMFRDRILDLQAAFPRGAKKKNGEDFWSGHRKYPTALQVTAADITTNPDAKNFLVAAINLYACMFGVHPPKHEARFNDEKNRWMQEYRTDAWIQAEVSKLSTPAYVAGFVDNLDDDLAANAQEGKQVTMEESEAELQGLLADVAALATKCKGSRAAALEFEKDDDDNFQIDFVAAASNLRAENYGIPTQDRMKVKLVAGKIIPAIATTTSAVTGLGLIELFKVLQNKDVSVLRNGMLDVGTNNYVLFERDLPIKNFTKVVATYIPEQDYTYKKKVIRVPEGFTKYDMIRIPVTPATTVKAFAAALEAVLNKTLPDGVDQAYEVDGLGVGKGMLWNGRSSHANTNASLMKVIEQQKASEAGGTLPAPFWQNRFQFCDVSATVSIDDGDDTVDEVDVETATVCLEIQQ

[3] = biological target: AMP-activated protein kinase, AMPK (Homo sapiens) (UniProt P54646+O43741+P54619+Q9UGJ0+Q9Y478+Q13131+Q9UGI9); assay: AMP-dependent Kinase enzyme assay. An in vitro enzyme assay that detects ADP turnover that is directly proportional to AMPK activity. This uses naive AMPK that is activated during the assay with MK-8722; type: functional; conditions: 30 µM
[4] = biological target: Sialic acid-binding Ig-like lectin 9 (Homo sapiens) (UniProt Q9Y336); assay: Hs-Siglec9 ALPHAscreen SOP 20170721; conditions: 10 µM
Sialic acid-binding Ig-like lectin 9 (Homo sapiens), sequence (Q9Y336 whole entry): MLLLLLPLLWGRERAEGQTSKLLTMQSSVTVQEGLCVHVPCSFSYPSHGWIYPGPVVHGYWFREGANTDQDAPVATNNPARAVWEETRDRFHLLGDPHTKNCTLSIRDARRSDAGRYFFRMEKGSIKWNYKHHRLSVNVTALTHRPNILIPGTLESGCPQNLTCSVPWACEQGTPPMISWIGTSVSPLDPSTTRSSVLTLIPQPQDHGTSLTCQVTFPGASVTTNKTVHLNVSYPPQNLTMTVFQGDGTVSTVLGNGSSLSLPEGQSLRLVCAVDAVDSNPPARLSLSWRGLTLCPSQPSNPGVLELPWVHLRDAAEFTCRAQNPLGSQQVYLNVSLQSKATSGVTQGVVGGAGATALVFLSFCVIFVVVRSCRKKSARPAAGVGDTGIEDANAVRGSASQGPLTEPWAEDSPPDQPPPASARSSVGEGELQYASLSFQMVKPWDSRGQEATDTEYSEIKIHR

Trypanosoma cruzi = assay: Trypanosoma cruzi phosphomannomutase and mannose-1-phosphate guanylyltransferase assay; type: functional; conditions: 10 µM
[5] = biological target: T2, Arginase-2, mitochondrial (Homo sapiens) (UniProt P78540); assay: in vitro enzyme assay to detect the production of urea directly proportional to the activity of Arginase II; type: functional; conditions: 33.3 µM; also: in the data most compounds retested in dose-response had high values
T2 sequence (whole entry): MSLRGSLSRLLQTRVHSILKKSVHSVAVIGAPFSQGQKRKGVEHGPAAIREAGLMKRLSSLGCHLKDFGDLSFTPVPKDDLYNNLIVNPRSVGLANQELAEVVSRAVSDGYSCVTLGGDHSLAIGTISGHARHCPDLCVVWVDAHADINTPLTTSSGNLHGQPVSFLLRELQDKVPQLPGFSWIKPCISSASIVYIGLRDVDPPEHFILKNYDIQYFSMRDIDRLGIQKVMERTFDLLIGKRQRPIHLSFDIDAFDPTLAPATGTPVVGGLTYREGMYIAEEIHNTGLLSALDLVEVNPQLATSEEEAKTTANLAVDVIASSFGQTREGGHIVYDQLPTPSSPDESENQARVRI

[6] = biological target: T3, Proteasome subunit beta (Trypanosoma cruzi) (UniProt O96673); assay: Trypanosoma cruzi proteasome chymotrypsin-like activity (TcProtChymo) assay.; also: in the data most compounds retested in dose-response had high values; type: functional; conditions: 9.37 µM
T3 sequence (whole entry): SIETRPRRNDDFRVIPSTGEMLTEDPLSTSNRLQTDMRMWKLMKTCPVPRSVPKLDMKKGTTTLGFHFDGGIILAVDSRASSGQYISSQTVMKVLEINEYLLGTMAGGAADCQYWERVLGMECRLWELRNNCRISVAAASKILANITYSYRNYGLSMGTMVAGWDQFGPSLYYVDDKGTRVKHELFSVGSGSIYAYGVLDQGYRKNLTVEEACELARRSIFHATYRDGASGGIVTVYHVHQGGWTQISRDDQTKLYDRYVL

Homo sapiens = species on record: Homo sapiens; assay: To identify inhibition of the IFN signalling (Jak-Stat) pathway via expression of an eGFP reporter gene under the control of an IFN-stimulated response element (ISRE) containing MxA promoter.; type: functional; conditions: 30 µM
[7] = biological target: T4, Tyrosyl-tRNA synthetase, putative (Trypanosoma cruzi (strain CL Brener)) (UniProt Q4DSP6); assay: Trypanosoma cruzi tyrosyl tRNA synthetase (TcYRS) _High Tyrosine SOP; type: functional; conditions: 30 µM; also: in the data most compounds retested in dose-response had high values
T4 sequence (whole entry): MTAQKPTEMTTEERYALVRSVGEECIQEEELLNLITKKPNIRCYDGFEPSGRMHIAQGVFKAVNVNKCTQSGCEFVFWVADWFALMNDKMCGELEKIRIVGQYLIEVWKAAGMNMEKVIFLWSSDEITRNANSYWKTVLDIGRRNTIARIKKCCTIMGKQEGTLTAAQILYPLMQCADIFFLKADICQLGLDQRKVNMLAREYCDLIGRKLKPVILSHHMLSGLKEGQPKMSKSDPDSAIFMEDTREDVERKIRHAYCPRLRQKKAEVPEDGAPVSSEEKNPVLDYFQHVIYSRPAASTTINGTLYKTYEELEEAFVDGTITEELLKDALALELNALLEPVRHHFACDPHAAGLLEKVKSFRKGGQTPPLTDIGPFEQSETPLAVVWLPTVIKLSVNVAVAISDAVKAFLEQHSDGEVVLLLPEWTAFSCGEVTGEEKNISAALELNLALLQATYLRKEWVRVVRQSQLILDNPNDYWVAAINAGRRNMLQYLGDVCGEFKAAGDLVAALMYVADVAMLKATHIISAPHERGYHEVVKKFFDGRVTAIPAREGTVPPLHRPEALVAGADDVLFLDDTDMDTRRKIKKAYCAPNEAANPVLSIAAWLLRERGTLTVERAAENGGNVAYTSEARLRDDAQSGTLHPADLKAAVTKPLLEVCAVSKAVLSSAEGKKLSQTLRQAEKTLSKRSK

[8] = biological target: T4, Tyrosyl-tRNA synthetase, putative (Trypanosoma cruzi (strain CL Brener)); assay: Trypanosoma cruzi tyrosyl tRNA synthetase (TcYRS) SOP; type: functional; conditions: 30 µM
[9] = biological target: Chromo domain-containing protein 1 (Saccharomyces cerevisiae (strain ATCC 204508 / S288c) (Baker's yeast)) (UniProt P32657); assay: ScCHD-1 Enzyme Inhibition Assay; type: functional; conditions: 30 µM; also: in the data most compounds retested in dose-response had high values
Chromo domain-containing protein 1 (Saccharomyces cerevisiae (strain ATCC 204508 / S288c) (Baker's yeast)), sequence (P32657 whole entry, the tested form may be a part): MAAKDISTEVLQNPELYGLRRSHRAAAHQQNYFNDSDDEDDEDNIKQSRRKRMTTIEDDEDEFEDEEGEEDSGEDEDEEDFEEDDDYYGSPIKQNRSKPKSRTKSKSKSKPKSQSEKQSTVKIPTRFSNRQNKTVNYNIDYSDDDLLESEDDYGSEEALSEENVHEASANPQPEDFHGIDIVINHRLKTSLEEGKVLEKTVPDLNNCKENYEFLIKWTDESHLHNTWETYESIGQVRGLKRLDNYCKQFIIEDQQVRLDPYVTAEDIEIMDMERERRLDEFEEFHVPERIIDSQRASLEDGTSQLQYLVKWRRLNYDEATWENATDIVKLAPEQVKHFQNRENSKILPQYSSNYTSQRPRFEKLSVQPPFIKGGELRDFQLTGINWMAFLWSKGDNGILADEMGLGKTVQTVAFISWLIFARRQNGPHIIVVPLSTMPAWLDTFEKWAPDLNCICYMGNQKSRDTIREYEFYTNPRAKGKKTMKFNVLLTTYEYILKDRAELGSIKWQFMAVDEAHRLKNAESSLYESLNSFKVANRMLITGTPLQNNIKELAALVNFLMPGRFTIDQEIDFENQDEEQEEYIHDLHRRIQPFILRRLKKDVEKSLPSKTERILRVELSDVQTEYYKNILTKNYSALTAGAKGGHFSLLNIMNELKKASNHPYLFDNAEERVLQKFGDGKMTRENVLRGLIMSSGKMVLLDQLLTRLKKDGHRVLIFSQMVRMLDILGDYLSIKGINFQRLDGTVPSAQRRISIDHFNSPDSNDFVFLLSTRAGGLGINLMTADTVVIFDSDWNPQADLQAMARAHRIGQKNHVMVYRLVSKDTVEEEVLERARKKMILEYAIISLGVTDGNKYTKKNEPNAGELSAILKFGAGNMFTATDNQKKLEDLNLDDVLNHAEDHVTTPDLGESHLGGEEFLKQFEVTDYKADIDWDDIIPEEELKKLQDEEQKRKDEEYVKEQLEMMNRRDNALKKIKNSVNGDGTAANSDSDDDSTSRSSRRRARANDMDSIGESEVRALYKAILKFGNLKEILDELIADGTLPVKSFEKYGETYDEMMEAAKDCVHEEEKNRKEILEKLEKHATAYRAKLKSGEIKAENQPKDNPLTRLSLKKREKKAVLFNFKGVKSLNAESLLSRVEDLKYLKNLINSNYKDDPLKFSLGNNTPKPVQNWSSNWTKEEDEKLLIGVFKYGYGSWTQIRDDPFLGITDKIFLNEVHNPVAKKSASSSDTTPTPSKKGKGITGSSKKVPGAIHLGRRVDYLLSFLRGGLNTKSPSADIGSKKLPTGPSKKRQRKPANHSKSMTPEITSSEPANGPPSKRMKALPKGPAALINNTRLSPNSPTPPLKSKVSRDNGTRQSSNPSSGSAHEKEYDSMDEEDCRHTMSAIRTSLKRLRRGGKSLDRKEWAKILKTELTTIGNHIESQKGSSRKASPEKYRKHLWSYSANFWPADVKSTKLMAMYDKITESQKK

Protein translocase subunit SecA (Escherichia coli (strain K12)), sequence (P10408 whole entry): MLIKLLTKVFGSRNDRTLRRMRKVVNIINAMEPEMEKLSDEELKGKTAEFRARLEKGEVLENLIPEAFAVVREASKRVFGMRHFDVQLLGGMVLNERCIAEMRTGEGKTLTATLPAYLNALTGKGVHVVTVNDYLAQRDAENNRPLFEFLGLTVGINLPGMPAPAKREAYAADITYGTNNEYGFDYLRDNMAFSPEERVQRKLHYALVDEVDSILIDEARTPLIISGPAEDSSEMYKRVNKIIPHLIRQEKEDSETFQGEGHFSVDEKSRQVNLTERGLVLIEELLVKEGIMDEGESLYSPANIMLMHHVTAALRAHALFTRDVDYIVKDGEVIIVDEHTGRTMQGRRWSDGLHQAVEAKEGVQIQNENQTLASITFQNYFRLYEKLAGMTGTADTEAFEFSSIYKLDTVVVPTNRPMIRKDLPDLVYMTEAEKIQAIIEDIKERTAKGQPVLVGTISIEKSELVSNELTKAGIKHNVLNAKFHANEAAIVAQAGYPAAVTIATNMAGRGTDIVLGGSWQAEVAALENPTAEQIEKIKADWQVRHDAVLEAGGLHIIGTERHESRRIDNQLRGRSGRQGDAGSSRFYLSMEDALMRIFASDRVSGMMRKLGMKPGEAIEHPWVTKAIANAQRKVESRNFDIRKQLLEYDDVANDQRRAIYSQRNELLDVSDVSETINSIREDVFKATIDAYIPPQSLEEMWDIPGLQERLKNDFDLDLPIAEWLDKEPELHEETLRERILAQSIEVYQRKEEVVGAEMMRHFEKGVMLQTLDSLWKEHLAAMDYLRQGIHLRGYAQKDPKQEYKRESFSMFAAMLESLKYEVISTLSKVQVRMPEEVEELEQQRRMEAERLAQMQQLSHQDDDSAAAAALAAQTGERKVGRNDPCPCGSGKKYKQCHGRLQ

SMILES | Percent Effect [1] [%] | Percent Effect [2] [%] | Percent Effect [3] [%] | Percent Effect [4] [%] | Percent Effect (Trypanosoma cruzi) [%] | Percent Effect [5] [%] | Percent Effect [6] [%] | Percent Effect (Homo sapiens) [%] | Percent Effect [7] [%] | Percent Effect [8] [%] | Percent Effect [9] [%]
O=C(CN1CCNCC1)N1CC[C@@H](c2ccc3ccccc3c2)[C@H](O)C1 | -0.963 | 8 | -4.87 | 12.2 | 0.876 | 2.08 | 14.7 | 10.1 | 7.1 | 13.6 | -3.45
CN(Cc1ccc(Cl)s1)C1CCCN(c2cccnn2)C1 (configuration not stated) | -0.186 | -18.4 | 14.3 | 0.257 | 1.27 | 15.4 | 7.19 | 10.5 | 9.57 | 10.4 | -1.67
c1cc(CN2CCCC(c3noc(C4CC4)n3)C2)no1 (configuration not stated) | 0.187 | -5.41 | -9.37 | 9.04 | 4.25 | -6.41 | 4.32 | 20.7 | 3.45 | 6.17 | -4.15
O=C(CC1CC1)N1CCn2cc(Cn3cncn3)nc2C1 | -2.33 | 10.4 | 4.72 | 3.11 | -4.04 | -13.6 | 10.8 | 2.39 | 3.17 | 11.5 | -6.64
Cc1ncsc1C(=O)NC1CCN(CCC(N)=O)CC1 | -5.32 | 15.6 | -3 | 11 | -2.62 | 0.356 | 4.56 | 4.69 | 4.85 | 9.76 | -1.54
CCn1cc(CN2CCc3nc(N4CCOCC4)nc(O)c3CC2)cn1 | -7.19 | 12.2 | -3.19 | 18.1 | 0.988 | -6.26 | 7.64 | 4.24 | 3.23 | 9.09 | -27.2
CC(=O)N1CCCC1c1ccc(C(=O)N2CCOCC2)s1 (configuration not stated) | -6.72 | -2.7 | 2.48 | -7.62 | -4.2 | -2.23 | -0.601 | 26.2 | -2.15 | -3.7 | 4.51
C1CC(CN2CCO[C@H]3[C@H](OCC4CC4)CC[C@@H]32)CCO1 | -7.62 | 2.7 | -2.6 | -1.5 | -2.93 | 2.08 | 16.3 | 7.72 | 5.94 | 3.66 | -1.93
Cn1ccnc1CN1CCCN(C(=O)c2ccc(Cl)o2)CC1 | -4.86 | 0 | -1.55 | 4.15 | 1.4 | 1.44 | 3.13 | -16.8 | 2.46 | 1.24 | 0.744
Cc1ccc([C@@H]2CN(S(=O)(=O)N(C)C)C[C@H]2N(C)C)cc1 | -5.32 | 13.5 | -7.05 | 37 | 3.42 | 45.9 | 8.84 | -3.64 | 4.3 | 11.1 | -14.3
Cc1ncc2c(n1)CN(Cc1nnc(-c3occc3C)o1)CC2 | -2.4 | 18.9 | -24.9 | 14.5 | 6.04 | 2.03 | 6.82 | -0.684 | 22.8 | 30.5 | -8.36
COc1ccc(C(C(=O)O)N2CCCN(C3CCCCC3)CC2)cn1 (configuration not stated) | -1.53 | 13.5 | -8.59 | 8.33 | 6.55 | -6.2 | 15.5 | -5.05 | 2.15 | 21 | -12.3
CC(C)NC(=O)N1CCN(C(=O)N(C)C)CC2(CC(=O)N(C)C2)C1 (configuration not stated) | -3.05 | 13.5 | -4.22 | 1.04 | 1.56 | 6.25 | 18.5 | 7.62 | 8.91 | 13.4 | -7.18
Cc1nn(C)c(N(C)C)c1CNCC(O)COc1ccccc1 (configuration not stated) | -3.8 | 5.48 | -12.3 | 0.598 | 4.11 | 2.27 | 17.4 | -13.8 | 5.38 | 17.5 | -1.71
CCNc1cc2c(nn1)CCN(C(=O)Cc1c(C)noc1C)C2 | -9.15 | 7.89 | 9.72 | 1.08 | -5.51 | 0.719 | 3.47 | 6.32 | 0.493 | 1.24 | 3.07
CS(=O)(=O)c1ccc(C(O)CN2CCC(c3ccn[nH]3)CC2)cc1 (configuration not stated) | -2.89 | 15.2 | -2.45 | -1.3 | -2.17 | 4.94 | 5.32 | -11.8 | 5.42 | 16.5 | -6.15
COc1cccc2ccn(CCC(=O)N3CCCC(C(=O)O)C3)c12 (configuration not stated) | -7.04 | 21.1 | 5.95 | -0.508 | 3.8 | -1.18 | 14.1 | 6.03 | 2.13 | 10.4 | -7.67
CCOC(=O)N1CCN(c2nc(NC)c3ccccc3n2)CC1 | -3.25 | 4 | -1.05 | 9.22 | 4.52 | -5.46 | 6.1 | 3.01 | 1.06 | 5.13 | -1.69
CCOCC(O)CN1CCN(C(=O)C2CC2)CC1 (configuration not stated) | -3.95 | 16.2 | 86.5 | -5.78 | 1.04 | -8.42 | 2.52 | 10.7 | 9.36 | 16.1 | -7.42
O=C(Nc1ccc(N2CCCC2)nc1)N1CCc2sccc2C1 | -5.59 | 2.7 | 0.616 | 0.939 | -8.59 | -0.833 | 22.1 | 7.44 | 13.9 | 13.4 | 1.64
COc1ccc(C2=CCN(C(=O)CN(C)Cc3ccoc3)CC2)cc1 | -6.75 | 7.59 | -2.65 | 5.81 | 11.6 | -5.32 | 10.4 | 28.5 | 8.37 | 21.5 | -11.7
CC(=O)N1CCC2(CCCN(C(=O)c3ccccc3)C2)C1 (configuration not stated) | -2.42 | 0 | 11 | -1.1 | -1.57 | 3.03 | 1.85 | -0.0486 | 2.13 | 1.28 | 5.13
